Test results from PubChem BioAssay AID2551 (National Center for Advancing Translational Sciences (NCATS), 2010).
The campaign covered roughly 310,000 compounds. About 17,000 (5.5%) were called active. Inconclusive results (about 11%) are left out. The call rests on the fitted dose curve; in most records, active means well fitted inhibition curve with a large enough effect; inconclusive means small, poorly fitted or top-dose-only effect, or effect the other way; inactive means no such curve, though single readings can be large or run the other way. For the sample, actives were picked, then their nearest neighbours and some compounds at random.

target: Nuclear receptor ROR-gamma (Mus musculus) (UniProt P51450); assay: qHTS for inhibitors of ROR gamma transcriptional activity; settings: Drosophila S2 Gal4-RORgamma UAS-luciferase reporter, 20 h; series mostly up to 53.6 µM; further: nearly all actives have a fitted effect of over 60% in size
Sequence (P51450 whole entry, looked up, the tested form may be a part): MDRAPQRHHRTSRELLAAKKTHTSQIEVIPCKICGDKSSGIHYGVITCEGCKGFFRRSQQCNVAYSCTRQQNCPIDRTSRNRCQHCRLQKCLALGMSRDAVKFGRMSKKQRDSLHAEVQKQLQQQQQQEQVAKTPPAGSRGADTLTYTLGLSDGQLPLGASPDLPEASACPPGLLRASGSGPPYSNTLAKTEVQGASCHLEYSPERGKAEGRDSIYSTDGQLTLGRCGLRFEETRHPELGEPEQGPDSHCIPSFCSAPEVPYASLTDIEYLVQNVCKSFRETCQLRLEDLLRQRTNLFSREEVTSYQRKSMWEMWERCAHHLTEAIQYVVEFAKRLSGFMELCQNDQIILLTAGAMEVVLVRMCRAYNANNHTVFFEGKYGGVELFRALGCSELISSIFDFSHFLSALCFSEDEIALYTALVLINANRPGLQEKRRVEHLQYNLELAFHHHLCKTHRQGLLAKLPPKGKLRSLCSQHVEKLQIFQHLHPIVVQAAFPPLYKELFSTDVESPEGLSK
Outline: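 Compounds are pin-transferred onto Drosophila Schneider cells expressing a copper-inducible Gal4–ROR gamma transactivation domain fusion. After 1 hr, copper sulfate is added to 700 uM final; luciferase is read 20 hr later.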
Potency means the concentration at half of the fitted maximal effect.

Potency, active:
CCOC(=O)c1cnc(-n2nc(C)cc2C)nc1NNc1cc(C)nc(-c2ccccc2)n1 0.1 µM, CCc1cccc(CC)c1NC(=S)NCc1ccc2[nH]c(C)cc2c1 2.51 µM, Nc1nc(CC(=O)CSc2ccc(Cl)cc2)nc(Nc2ccc(F)cc2)n1 14.1 µM, CCOc1ccccc1N1C(=O)CC(Sc2nccc(C)n2)C1=O (stereo unspecified) 25.1 µM, Cc1cc(S(=O)(=O)NCc2ccccn2)c(Cl)cc1Cl 7.08 µM, CSCc1cc(N(C)C)nc(SCc2ccc(Cl)cc2Cl)n1 8.91 µM, CCCOc1ccc(-c2c(C(=O)N/N=C/c3ccco3)nnn2-c2nonc2N)cc1 11.2 µM, Cc1ccccc1NC(=S)NC(=O)Cc1ccc(Cl)cc1 7.94 µM, CC(C)c1ccc(NC2CCCN(C(=O)c3ccncc3)C2)cc1 (stereo unspecified) 2.51 µM, Cc1ccc2nc(-c3ccc(NC(=O)c4cccnc4)cc3)oc2c1 20 µM, O=C(CCCCCn1c(=S)[nH]c2ccsc2c1=O)NC1CCCCC1 11.2 µM, CCC1S/C(=N/N=C/c2ccco2)NC1=O (stereo unspecified) 1.26 µM, CC1=NN(C(N)=S)C(=O)C1N=Nc1cc(Cl)ccc1Cl (stereo unspecified) 1.41 µM, CCN1/C(=C/C(=S)Nc2ccccc2)Sc2ccccc21 3.16 µM

Potency, inactive:
CCCCc1cc(=O)oc2c(C)c(OCC(=O)N3CCC(C(N)=O)CC3)ccc12, S=C(c1ccccc1)N1CCCC1, CC(NC(=O)CNC(=O)Cc1cccc2ccccc12)c1ccc(S(N)(=O)=O)cc1 (stereo unspecified), CC(=O)N(OCc1ccc(OC(C)C)c(Cl)c1)C(C)=O, COCCNC(=O)C1CCN(C(=O)C2CC(=O)N(c3ccc(C)cc3)C2)CC1 (stereo unspecified), CCc1ccc(NC(=O)NC(C)c2ccc3c(c2)OCO3)cc1 (stereo unspecified), CC(=O)Nc1ccc(S(=O)(=O)Oc2ccc(/C=N/N=C3/NC(=O)C(CC(=O)O)S3)cc2)cc1 (stereo unspecified), Cn1nccc1C(=O)NC1CCCc2c1cnn2-c1ccc(F)cc1F (stereo unspecified), CCS(=O)(=O)N1CCC(N2CCN(c3ccccc3)CC2)CC1, O=C(O)c1c(NC(=O)N2CCCC2)sc2c1CCCC2, O=C(N/N=C/c1ccc(O)cc1)/C(=C/c1ccc([N+](=O)[O-])cc1)NC(=O)c1ccccc1, Cc1ccc(C(=O)CNc2ccc(F)cc2)cc1, Cc1cc(C)c2c(Cn3ccnc3)cc(=O)oc2c1, COc1ccc(C(CNC(=O)COc2ccccc2OC)N2CCCCC2)cc1 (stereo unspecified), COc1ccccc1NC(=O)CSc1nnc(CNC(=O)c2ccccc2F)o1, CC(=O)Nc1ccc(Oc2ccc3c(c2)C(=O)NC3=O)cc1, CN(C)CCN(C(=O)C1=COCCO1)c1nc2ccc(Cl)cc2s1, CC(C)(C)OC(=O)CNC(=O)c1[nH]cnc1C(=O)N[C@@H](Cc1ccccc1)C(=O)OCc1ccccc1, COc1cccc(OCc2cc(C(=O)N3CCN(C(=O)c4ccco4)CC3)no2)c1, Nc1ccc(-c2nnc(-c3ccccc3)o2)cc1, Cc1c(C(C)(C)O)[nH]c2ccc(C#N)cc12, Cc1ccc(SCC(=O)Nc2ncc(C)s2)cc1, O=C(NCC(=O)N1CCN(c2ccccc2O)CC1)c1ccc2ccccc2c1, COc1ccc(/C=C2/C(=O)N(c3ccccc3)N=C2C)c(OC)c1, COc1ccc(N2CCN(CCNC(=O)Nc3cc(Cl)ccc3Cl)CC2)cc1, O=C(Nc1ccc(C(=O)O)c(O)c1)c1ccccc1, Cc1ccc(NC(=O)CSCC(=O)NC2CCCCC2)cc1, Cc1occc(=O)c1OCc1c(Cl)cccc1Cl, O=C(c1cc(-c2ccc(Cl)cc2)on1)N1CCN(c2ccccc2)CC1, Cc1ccccc1-c1ccc(C(=O)O)s1, O=[N+]([O-])c1cc([N+](=O)[O-])c(Oc2cc(F)cc(F)c2F)cc1NN1CCCCC1, COC(=O)c1c(C)[nH]c(C(=O)NCCc2ccc(S(N)(=O)=O)cc2)c1C, Cc1cc(C(=O)N/N=C/c2ccc(O)c([N+](=O)[O-])c2)c(C)n1-c1ccc(F)cc1, O=C(Nc1ccccc1F)c1ccccc1-c1ccccc1, CCCCNC(=O)CN1C(=O)NC(Cc2ccccc2)(Cc2ccccc2)C1=O, CCC1CCCCN1C(=O)CSc1nc2c(c(=O)n1C)SC(C)C2 (stereo unspecified), Cc1ccc(S(=O)(=O)N/N=C(\c2ccccc2)C2CC2)cc1, Cc1cnc(CNc2nc(-c3cccnc3)nc3ccccc23)cn1, COc1ccc(Cc2nc3ccc(C(=O)NCC4CCOCC4)cc3o2)cc1OC, CC(C)(O)C(=O)NN(C(=O)c1ccccc1)c1cccc(Br)c1, COc1cccc(NC(=O)C(=O)c2cn(CC(=O)N3CCOCC3)c3ccccc23)c1, CC(C(=O)NC1CCCCC1)N1C(=O)c2cccc3cccc1c23 (stereo unspecified), Cn1c(=O)oc2cc(S(=O)(=O)NCCC(=O)NCc3ccccc3Cl)ccc21, COC(=O)N(NC(=O)C(O)(C(C)C)C(C)C)c1ccccc1, CCCCc1nc(SCC(=O)Nc2nnc(C(C)C)s2)n[nH]1, O=C(/C=C/c1ccc2c(c1)OCO2)NCc1cn2cc(Cl)ccc2n1, COc1ccc(S(=O)(=O)n2nc(C)c(S(=O)(=O)N3CCOCC3)c2C)cc1, COc1cc(OC)cc(-c2nc(=S)n3ccsc3n2)c1, Cc1cc(=O)oc2c3c(cc(OCC(=O)N[C@H](C(=O)O)c4ccccc4)c12)OC(C)(C)CC3, CSc1cccc(NC(=O)CSc2ccccc2)c1, CNC(=S)NNC(=O)c1ccc(N(C)C)cc1, O=C(NCc1cccc(Cl)c1)C1CCC(=O)N(C2CC2)C1 (stereo unspecified), O=C(CCN1C(=O)[C@H]2CC=CC[C@H]2C1=O)NCc1nc(-c2ccccc2)no1, CC1CCN(C(=O)CCc2nnc3ccc(NCc4ccco4)nn23)CC1, CCOc1ccc(NC(=O)C(C)N2C(=O)c3ccccc3C2=O)cc1 (stereo unspecified), Cc1ccc(/C([O-])=C(/C(=S)NCc2ccco2)[n+]2ccccc2)cc1[N+](=O)[O-], COc1ccc(NC(=S)N2CCCC(CO)C2)c(OC)c1 (stereo unspecified)
